Counter-ions that a name gives are not always drawn.
Test system: OCI-AML2
Assay: cell viability relative to vehicle control; higher = less cytotoxic
Details: 10 µM; SRSF2 genotype: wt/wt
Method in brief: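 After removal of identity-inconsistent compounds, the Selleck bioactive, kinase and epigenetic probe libraries were screened on CRISPR-edited mutant clones and isogenic wild-type clones of four leukaemia lines. Plates were 384-well, each well holding 2000 cells in 50 µL medium and receiving a single 10 µM acoustically dispensed dose. CellTiter-Glo luminescence was read 48 h later, after the supernatant was taken off. Genedata Screener was used to express viability as percent of the on-plate vehicle control.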

SMILES | cell viability [%]
CC1(C)CCC[C@](C)([C@H]2CC[C@]3(C)[C@@H]2[C@H](O)C[C@@H]2[C@@]4(C)CC[C@H](O)C(C)(C)[C@@H]4[C@@H](O)C[C@]23C)O1 [Panaxatriol] | 109
COc1cc2c(cc1OC)[C@@H]1Cc3ccc(OC)c(OC)c3CN1CC2 [Tetrahydropalmatine hydrochloride] | 83.9
CCCCCCCCOc1ccccc1C(=O)Nc1ccc(C(=O)OCC[N+](C)(CC)CC)cc1 [Otilonium Bromide] | 70.2
CC(CCc1ccccc1)NCC(=O)c1ccc(O)c(C(N)=O)c1 (stereo not given) [Labetalone hydrochloride] | 108
COC1(c2sc3c(N4CCOCC4)nc(-c4cnc(N)nc4)nc3c2C)COC1 | 16.4
CC(=O)N1CCN(c2ccc(OCC3COC(Cn4ccnc4)(c4ccc(Cl)cc4Cl)O3)cc2)CC1 (stereo not given) [Ketoconazole] | 30.8
CC(C)=CCOc1ccc(/C=C/C(=O)c2ccc(OCC=C(C)C)cc2OCC(=O)O)cc1 [Sofalcone] | 118
CC(C)=CCC[C@](C)(O[C@@H]1O[C@H](CO)[C@@H](O)[C@H](O)[C@H]1O)[C@H]1CC[C@]2(C)[C@@H]1[C@H](O)C[C@@H]1[C@@]3(C)CC[C@H](O)C(C)(C)[C@@H]3[C@@H](O[C@@H]3O[C@H](CO)[C@@H](O)[C@H](O)[C@H]3O[C@@H]3O[C@@H](C)[C@H](O)[C@@H](O)[C@H]3O)C[C@]12C [Ginsenoside Re] | 107
CC(=O)c1cc2c(o1)C(=O)c1ccccc1C2=O [Napabucasin] | 0.39
C/C=C(\C)C(=O)OC1c2c(ccc3ccc(=O)oc23)OC(C)(C)C1OC(=O)/C(C)=C/C (stereo not given) [Praeruptorin B] | 91.6
CN(C)CCCNC(=O)c1ccc(-c2cc(O)c3ncccc3c2)cc1 | 33.2
O=c1ncccn1[C@@H]1O[C@H](CO)[C@@H](O)[C@H]1O [Zebularine] | 86.6
C/C=C(/C)C(=O)OC(C)(C)[C@@H]1Cc2c(ccc3ccc(=O)oc23)O1 [Columbianadin] | 77.5
CCc1c(C(=O)NCCc2ccc(N3CCCCC3)cc2)[nH]c2ccc(Cl)cc12 | 107
COc1cccc(-c2cc(=O)c3ccccc3o2)c1N | 58
CC/C=C(\C(=O)N[C@@H]1C(=O)N2C(C(=O)OCOC(=O)C(C)(C)C)=C(COC(N)=O)CS[C@H]12)c1csc(N)n1 [Cefcapene Pivoxil Hydrochloride] | 106
CO/N=C(\C(=O)N[C@@H]1C(=O)N2C(C(=O)OCOC(=O)C(C)(C)C)=C(/C=C\c3scnc3C)CS[C@H]12)c1csc(N)n1 [Cefditoren pivoxil] | 111
COc1cc2c(=O)c(-c3ccc(O)cc3)coc2cc1O [Glycitein] | 82.3
S=c1nc[nH]c2nc[nH]c12 [6-Mercaptopurine (6-MP) Monohydrate] | 94.1
COc1ccccc1C(=O)Nc1cc2c(cc1N1CCCC1)n(C)c(=O)n2C | 69.2

SMILES | cell viability [%]
C[C@H]1[C@H](C)CC[C@]2(C(=O)O[C@@H]3O[C@H](CO[C@@H]4O[C@H](CO)[C@@H](O[C@@H]5O[C@H](C)[C@H](O)[C@@H](O)[C@H]5O)[C@H](O)[C@H]4O)[C@@H](O)[C@H](O)[C@H]3O)CC[C@]3(C)C(=CC[C@@H]4[C@@]5(C)C[C@@H](O)[C@H](O)[C@@](C)(CO)[C@@H]5CC[C@]43C)[C@H]12 [Asiaticoside] | 106
O=C1N=C(N2CCOCC2)CN1c1ccc(Cl)cc1 | 86.8
Cc1ncc(COP(=O)(O)O)c(C=O)c1O [Pyridoxal phosphate] | 110
COc1c(N2C[C@@H]3CCCN[C@@H]3C2)c(F)cc2c(=O)c(C(=O)O)cn(C3CC3)c12 [Moxifloxacin] | 90.4
C=CC(=O)Nc1cccc(Nc2nc(Nc3ccc(OCCOC)cc3)ncc2F)c1 | 31.8
COC(=O)N[C@H](C(=O)N1CCC[C@H]1c1ncc(-c2ccc(-c3ccc(-c4cnc([C@@H]5CCCN5C(=O)[C@@H](NC(=O)OC)C(C)C)[nH]4)cc3)cc2)[nH]1)C(C)C [Daclatasvir Digydrochloride] | 74
Cc1coc2c1C(=O)C(=O)c1c-2ccc2c(C)cccc12 [Tanshinone I] | 60
CC(C)=CCCC(C)=CCCC(C)=CCCC(C)=CCC1=C(C)C(=O)c2ccccc2C1=O [Vitamin K2] | 89.1
C=CC(=O)N1CCC(Oc2cc3c(Nc4ccc(Cl)c(Cl)c4F)ncnc3cc2OC)CC1 [Poziotinib (HM781-36B)] | 66.7
OCC(O)C(O)C(O)C(O)CO (stereo not given) [Allitol] | 99.3
CCCCC[C@](C)(O)/C=C/[C@@H]1[C@@H](C/C=C\CCCC(=O)O)[C@@H](O)C[C@H]1O [Carboprost] | 90.1
Cc1cc(C)nc(NS(=O)(=O)c2ccc(NC(=S)NC(=O)COc3ccc(Br)cc3Cl)cc2)n1 | 84.6
Cc1nc2cc(F)c(F)cc2n1-c1cncc(Nc2ccc(C(F)(F)F)cc2)n1 | 9.7
NC(=O)N/N=C/c1ccc([N+](=O)[O-])o1 [Nitrofurazone (Nitrofural)] | 103
COc1ccc2cc([C@H](C)C(=O)O)ccc2c1 [Naproxen Sodium] | 98.7
C[C@H]1O[C@@H](n2cc(F)c(=O)[nH]c2=O)[C@H](O)[C@@H]1O [Doxifluridine] | 99.7
Clc1cccc(Cl)c1NC1=NCCN1 [Clonidine hydrochloride (Catapres)] | 101
Cc1ccc(-c2nn(C(C)(C)C)c3ncnc(N)c23)cc1 | 78.6
CC(=O)OCCc1ccc(O)c(O)c1 [Hydroxytyrosol Acetate] | 110
CCCCCCCC(=O)N[C@H](CN1CCCC1)[C@H](O)c1ccc2c(c1)OCCO2 [Eliglustat (Tartrate)] | 97.1

Reference: the supplement of paper PMC10981050
